JMJD2A Tudor – inhibitors of human JMJD2A Tudor domain | O75164 | 390,000 tested, 4.4% active | Potency, µM (titrated, usually from 114 µM), actives largely listed as inhibitors | AlphaScreen JMJD2A-Tudor / H3K4me3 peptide binding; further: nearly all actives have a fitted effect of over 50% in size
Target sequence (O75164 whole entry, looked up, the tested form may be a part): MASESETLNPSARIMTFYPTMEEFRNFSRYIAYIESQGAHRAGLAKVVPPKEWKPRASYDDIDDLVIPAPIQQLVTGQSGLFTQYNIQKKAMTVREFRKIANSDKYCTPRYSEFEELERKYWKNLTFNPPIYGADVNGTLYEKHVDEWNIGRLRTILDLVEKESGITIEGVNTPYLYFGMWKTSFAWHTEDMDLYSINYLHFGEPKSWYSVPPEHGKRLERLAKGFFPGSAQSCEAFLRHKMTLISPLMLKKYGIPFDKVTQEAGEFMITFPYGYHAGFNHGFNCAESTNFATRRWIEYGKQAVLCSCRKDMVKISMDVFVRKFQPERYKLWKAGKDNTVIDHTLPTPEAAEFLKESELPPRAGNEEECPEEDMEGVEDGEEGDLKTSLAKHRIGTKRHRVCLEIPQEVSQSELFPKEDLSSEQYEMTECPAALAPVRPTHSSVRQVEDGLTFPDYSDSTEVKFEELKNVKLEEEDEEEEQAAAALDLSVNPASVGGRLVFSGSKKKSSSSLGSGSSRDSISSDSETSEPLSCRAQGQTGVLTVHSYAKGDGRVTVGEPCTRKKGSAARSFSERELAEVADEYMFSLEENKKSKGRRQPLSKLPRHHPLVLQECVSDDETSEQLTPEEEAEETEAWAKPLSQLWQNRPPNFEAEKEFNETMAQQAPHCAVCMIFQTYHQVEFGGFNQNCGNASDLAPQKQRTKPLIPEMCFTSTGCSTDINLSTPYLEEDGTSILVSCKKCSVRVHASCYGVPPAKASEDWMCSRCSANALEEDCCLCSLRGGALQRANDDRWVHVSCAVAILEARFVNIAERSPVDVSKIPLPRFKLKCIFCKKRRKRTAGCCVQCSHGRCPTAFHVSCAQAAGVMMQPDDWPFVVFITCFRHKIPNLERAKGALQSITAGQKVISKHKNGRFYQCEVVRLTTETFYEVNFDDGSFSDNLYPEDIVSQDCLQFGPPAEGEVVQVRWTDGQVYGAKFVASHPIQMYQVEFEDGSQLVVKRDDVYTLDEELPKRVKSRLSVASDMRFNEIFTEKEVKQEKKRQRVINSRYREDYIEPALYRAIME
BAZ2B block – inhibitors of human BAZ2B bromodomain; AlphaScreen BAZ2B-H3K14Ac peptide displacement; 360,000 tested, 4.4% active; AID 504333; Q9UIF8; Potency, µM (highest dose often 114 µM), most hits filed as inhibitors; further: nearly all actives have a fitted effect of over 60% in size
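Inhibition is scored as reduced AlphaScreen emission. The BAZ2B/b-H3(5-23)K14Ac complex (50 nM each) in PBS pH 7.4, 0.01% Tween-20 meets compound (up to 110 uM) for 30 min at RT before bead addition.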
PLK1 PBD block – PLK1 (human) polo-box domain binding inhibition | AID 720504 | 360,000 tested, 2.8% active | P53350 | Potency, µM, most hits filed as inhibitors | Plk1 PBD binding of FITC phosphopeptide, fluorescence polarization; further: series mostly up to about 57 µM; nearly all actives have a fitted effect of over 65% in size
G9a inh – blocks human histone lysine methyltransferase G9a | 350,000 tested, 8.8% active | G9a H3K9 monomethylation, AlphaScreen, 2 h | Potency, µM (top dose mostly 102 µM), usual class: inhibitors | Q96KQ7; further: nearly all actives have a fitted effect of over 75% in size
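AlphaScreen detection with an anti-monomethyl H3K9 antibody quantified product after a 2 h room-temperature reaction containing 500 nM biotinylated H3K9 peptide, 20 µM SAM and 20 nM enzyme, which had been preincubated 15 min with compound.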
HP1b binding inh – inhibitors of HP1-beta chromodomain binding to methylated histone tails; AID 540317; Potency, µM (doses to about 114 µM), most hits filed as inhibitors; AlphaScreen HP1-beta / biotin-H3K9me3 peptide binding; 390,000 tested, 0.56% active; P83916; further: nearly all actives have a fitted effect of over 70% in size
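AlphaScreen: HP1-beta (50 nM) preformed 30 min with biotin-H3(1-18)K9me3 peptide (50 nM) in PBS pH 7.4, 0.01% Tween-20. Compound added for 30 min at RT, then streptavidin donor/nickel chelate acceptor beads (10 ug/mL) for 30 min.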
12-LOX inh – ALOX12 (human) lipoxygenase inhibition | P18054 | purified 12hLO, xylenol orange hydroperoxide absorbance | Potency, µM (highest dose often 108 µM), actives largely listed as inhibitors | 580,000 tested, 1.1% active | AID 1671190
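Purified human 12hLO at 150 nM in 25 mM Hepes, 0.01% Triton X-100, pH 7.0, preincubated 15 min at room temperature with compound. Reaction started with 40 uM arachidonic acid, 30 min at room temperature. Hydroperoxide measured by Fe-xylenol orange, 573/405 nm absorbance ratio.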
Numbers stand for hits; . = inactive; ? = inconclusive; / = no result shown; ! = repeats disagree; [ ] = another dose, or the depositor's remark. A selection: hits, their analogues and other compounds. The true share with any hit is near 9%. The call rests on the fitted dose curve; in most records, active means well fitted curve in the direction sought with a large enough effect; inconclusive means small, poorly fitted or top-dose-only effect, or another doubt; inactive means no such curve, though single readings can be large; an effect the other way counts as inactive or inconclusive.

SMILES | JMJD2A Tudor | BAZ2B block | PLK1 PBD block | G9a inh | HP1b binding inh | 12-LOX inh
CC(C)c1ccc(O)c(=O)cc1 | / | / | / | / | / | 22µM
Cc1ccc(S(=O)(=O)N(C)C)cc1NC(=O)COC(=O)/C=C/c1ccc2c(c1)OCO2 | . | . | . | . | . | .
CNC(=S)N(CCc1c(C)[nH]c2ccccc12)Cc1ccco1 | ? | ? | . | 50µM | ? | .
Fc1ccccc1/C=N/n1c(COc2ccccc2)n[nH]c1=S | 32µM | ? | 24µM | 2.2µM | ? | ?
Cc1ccnc(NC(=O)CN2C(=O)c3ccccc3C2=O)c1 | . | ? | . | . | . | .
Cc1cccc(C(=O)NC(=S)NC(C)c2ccccc2)c1 (centres undefined) | . | / | . | / | . | 6.3µM
COc1ccc(N2CCN(C(c3ccccc3F)c3sc4nc(-c5ccco5)nn4c3O)CC2)cc1 (centres undefined) | ? | 40µM | / | ? | ? | .
CCOc1ccc(S(=O)(=O)NCC(c2ccc(N(C)C)cc2)N2CCc3ccccc32)cc1 (centres undefined) | 13µM | 6.3µM | / | ? | ? | .
COC(=O)Nc1nc2c(s1)CCCC2 | . | . | . | . | . | .
CC(NCc1ccccc1C#N)c1ccccc1F (centres undefined) | / | / | / | / | / | 40µM
O=C(O)c1ccc(N/N=C/c2ccc3nccnc3c2)cc1 | . | . | . | 50µM | . | .
Cc1ccccc1-c1cn(-c2ccccc2)c(=S)[nH]1 | ? | ? | . | 1.41µM | . | ?
CCCN1CCN(C(=O)c2ccccc2-c2nc3ccccc3s2)CC1 | . | . | . | 39.8µM | . | .
CN(Cc1c(C(=O)N/N=C/c2ccc(O)cc2)nnn1-c1nonc1N)C1CCCCC1 | . | . | . | / | . | .
O=C(Nc1ccc(O)c2c(=O)cc(-c3ccccc3Cl)oc12)c1ccccc1Cl | . | . | . | ? | . | .
COc1cccc(-c2nnc(SCc3ccc(C#N)cc3)n2Cc2ccco2)c1 | ? | . | . | 35µM | . | ?
CC(C)(C)c1cc(NC(=O)COC(=O)C2CC2)n(-c2ccccc2)n1 | . | . | . | . | . | .
Brc1ccc(Oc2ncnc3c2oc2ccccc23)cc1 | / | / | / | / | / | .
O=C(CN1CCN(c2ccccc2F)CC1)c1ccc(O)c(O)c1 | . | . | . | 32µM | . | ?
CC(C)(C)NC(=O)C[C@@H]1CCNC[C@@H]1Cc1cc(-c2ccc(C(C)(C)C)cc2)on1 | / | / | / | / | / | 35.5µM
C=CCc1cccc2cc(C(=O)N3CCN(C(=O)c4ccco4)CC3)c(=O)oc12 | . | . | . | 45µM | . | .
COc1ccc(CN2CCN(C(=O)C3CCN(S(=O)(=O)c4cccs4)CC3)CC2)c(OC)c1OC | . | . | . | . | . | .
CC(=O)c1ccc(NC(=O)c2sc3nc(N4CCOCC4)c4c(c3c2N)CCCC4)cc1 | . | . | . | 25µM | . | .
S=C(Cc1ccccc1)NCCc1ccccc1 | . | . | . | .[2.33 µM] | . | .
O=C(CN1C(=O)/C(=C\C=C\c2ccccc2)SC1=S)Nc1ccc(F)cc1 | . | . | . | . | . | .
SMILES | JMJD2A Tudor | BAZ2B block | PLK1 PBD block | G9a inh | HP1b binding inh | 12-LOX inh
S=C1NCCOCCOCCOCCOCCN1 | . | . | . | ? | . | .
Cc1cc(C(=O)CN2CCCC(C)C2)c(C)n1-c1ccc(F)cc1 (centres undefined) | . | . | . | ? | . | .
CC(C)NC(=S)N(C)C1(c2ccccc2Cl)CCCCC1=O (centres undefined) | . | . | . | . | . | .
COc1ccc(S(=O)(=O)N(CCc2ccccc2)CC(=O)NC(C)C)cc1 | . | . | . | .[2.33 µM] | . | 32µM
CN(C)c1ccc(NC(=O)C2CCCN(S(=O)(=O)c3ccccc3)C2)cc1 (centres undefined) | . | ? | . | 8.91µM | . | ?
COc1ccccc1C(=O)Nc1ccnn1C1CCN(C(=O)[C@@H](N)CO)CC1 | / | / | / | / | / | .
C=CCn1c(-c2sccc2C)n[nH]c1=S | 7.1µM | . | . | 7.9µM | . | .
COC(=O)CC1(C(=O)OC)Nc2cc(Cl)c(Cl)cc2S(=O)(=O)N1O (centres undefined) | / | / | 9.5µM | / | / | ?
O=C(Cc1ccccc1)Nc1ccc(-c2nnc(-c3ccco3)o2)cc1 | . | . | . | . | . | .
O=C(NNC(=S)NC(=O)c1cccc([N+](=O)[O-])c1)c1ccc(O)cc1 | . | . | ? | 20µM | . | .
O=C(COC(=O)c1ccc2c(c1Cl)C(=O)c1ccccc1C2=O)NC1CC1 | ? | ? | . | ? | . | .
CS(=O)(=O)Nc1ccc(-c2csc(NC3CC3)n2)cc1 | / | / | / | / | / | 10µM
O=S(=O)(Nc1ccc(Cl)cc1)c1ccc(NS(=O)(=O)c2ccc3c(c2)OCCO3)cc1 | . | . | / | ? | . | ?
COc1ccc(C2NCCc3c2[nH]c2ccccc32)cc1CSc1nc2ccccc2s1 (centres undefined) | 25µM | 45µM | ? | 8.9µM | ? | 32µM
CCc1nnc(NC(=O)CSc2nnc(Cc3ccccc3)n2-c2ccccc2)s1 | . | . | . | . | . | .
COc1ccc(-n2c(C)cc(/C=N/Nc3nnc(C)n3N)c2C)cc1 | ? | ? | . | 11.2µM | . | .
Cc1c(C(=O)OCC(=O)N(CC(C)C)c2c(N)n(Cc3ccccc3)c(=O)[nH]c2=O)oc2ccccc12 | . | . | . | . | . | .
O=[N+]([O-])c1cc(-c2cnc3ccccc3n2)ccc1Oc1ccc(Cl)cc1 | . | ? | . | 14µM | . | .
Cc1ccccc1CN1c2ccccc2-c2nc(SCC(=O)NCc3ccccc3)ncc2S1(=O)=O | . | . | / | . | . | ?
CC(C)(C)NC(=O)C(c1c[nH]c2ccccc12)N(C(=O)Cn1nnc(-c2ccc(F)cc2)n1)c1cccc(O)c1 (centres undefined) | 28.2µM | ? | 26.7µM | . | ? | ?
Cc1ccc(-c2cc(C(=O)O)n[nH]2)o1 | 25.1µM | . | . | .[12.7 µM] | . | ?
CC(Sc1nnc(-c2cccnc2)n1N)C(=O)NCCC1=CCCCC1 (centres undefined) | . | . | . | 56.2µM | . | .
CCN(CC)C(=O)Cn1c(SCCOc2ccc(Cl)cc2)nc2ccccc21 | . | ? | / | ? | . | .
COc1ccc(C(CCN2CCN(c3ccccc3)CC2)c2c(O)cc(OC)cc2OC)cc1 (centres undefined) | 16µM | 28µM | . | .[12.7 µM] | . | .
CCCCn1c(N)c(N(CCC(C)C)C(=O)CSc2nc3ccccc3n2C)c(=O)[nH]c1=O | 79µM | / | . | / | . | .
Cc1ccc2[nH]c(CSc3nnc(NC(=O)c4ccccc4F)s3)cc(=O)c2c1 | . | . | / | . | . | .
CN(C)c1ccc(C2CNC(c3ccc(Cl)c([N+](=O)[O-])c3)c3[nH]c4ccccc4c32)cc1 (centres undefined) | 35µM | 10µM | . | ? | ? | .
Cc1cccc2nc(-c3ccccn3)c(Nc3ccc(F)cc3)n12 | 45µM | 16µM | / | . | . | .
